Test results from PubChem BioAssay.
Calls of active or inactive are those of the source.

Legend:
[1] = system: Plasmodium falciparum Sir2 (PF13_0152, Sir2A); experiment: pfSir2 binders on small-molecule microarrays, primary screen, biochemical, small-molecule microarray, 635 nm fluorescence (AID 1098); settings: small-molecule microarray binding, fluorescence 635 nm; higher = more signal;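 further: score merges spot fluorescence intensity with its signal-to-noise ratio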
[2] = small-molecule microarray binders of probe aDKK1, primary screen, biochemical, biotinylated probe, 635/667 nm fluorescence (AID 1099); settings: higher = more signal;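 further: score merges 667nm spot fluorescence with signal to noise across triplicate slides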
[3] = small-molecule microarray binders of probe aCHRDL2, primary screen, biochemical, biotinylated probe, 635/667 nm fluorescence (AID 1100); settings: higher = more signal
[4] = splicing luciferase reporter signal modulators, primary screen, spliceosome inhibition project, cell-based, HEK293, splice +/- reporter (AID 1101); settings: luminescence, 24 h, higher = more signal, called active from +8 up or from −8 down;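 further: HEK293 cells carrying a splicing-competent luciferase reporter gene; test concentration not given here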
[5] = biological target: Fibroblast growth factor 10 (Homo sapiens) (UniProt O15520); experiment: FGF10 binders on small-molecule microarrays, primary screen, biochemical, small-molecule microarray, 635 nm fluorescence (AID 1102); settings: FGF10 binding, fluorescence 635 nm, higher = more signal
[6] = system: glycogen synthase kinase-3 (GSK3A per assay name; protocol says GSK3B); experiment: GSK3 binders on small-molecule microarrays, primary screen, biochemical, small-molecule microarray, 635 nm fluorescence, GSK3A (AID 1103); settings: small-molecule microarray binding, fluorescence 635 nm; higher = more signal; further: the record names both GSK3A and GSK3B
[7] = biological target: Epidermal growth factor receptor (Homo sapiens) (UniProt P00533); experiment: EGFR binders on small-molecule microarrays, primary screen, biochemical, small-molecule microarray, 635 nm fluorescence (AID 1104); settings: EGFR binding, higher = more signal;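 further: score merges 667 nm emission intensity with spot signal to noise over triplicate slides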
[8] = biological target: Follistatin-related protein 3 (Homo sapiens) (UniProt O95633); experiment: FSTL3 binders on small-molecule microarrays, primary screen, biochemical, small-molecule microarray, 635 nm fluorescence (AID 1105); settings: FSTL3 binding, higher = more signal;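 further: score merges emission near 667 nm and signal to noise per printed spot across three slides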
[9] = biological target: Dickkopf-related protein 1 (Homo sapiens) (UniProt O94907); experiment: DKK1 binders on small-molecule microarrays, primary screen, biochemical, small-molecule microarray, 635 nm fluorescence scan (AID 1106); settings: DKK1 binding, higher = more signal;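 further: score merges emission near 667 nm with signal to noise over three replicate slides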
[10] = system: Inhibin beta A chain (activin A); experiment: INHBA (activin A) binders on microarrays, primary screen, biochemical, small-molecule microarray, 635 nm fluorescence scan (AID 1107); settings: small-molecule microarray binding, higher = more signal;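 further: mouse activin A protein probed at 4.33 µg/mL on printed slides; score merges bound-protein fluorescence near 667 nm with spot signal-to-noise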
[11] = system: Human papillomavirus type 1a protein E7 (residues 44-93); experiment: HPV1a E7 fragment binders on microarrays, primary screen, biochemical, small-molecule microarray, residues 44-93, 635 nm fluorescence (AID 1108); settings: small-molecule microarray binding, fluorescence 635 nm; higher = more signal;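 further: E7 fragment applied at 1 µg/mL in TBST for 1 h at 4 C; score combines spot fluorescence with its signal to noise ratio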
[12] = modulators of HCV replicon luciferase signal, primary screen, HCV replication inhibitor project, Huh7 cells, luciferase reporter (AID 1109); settings: 48 h, higher = more signal;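 further: huh7 hepatoma cells harbouring a luciferase neomycin HCV replicon reporter; luciferase luminescence as measure of HCV replicon replication; test concentration not given here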
[13] = biological target: Left-right determination factor 2 (Homo sapiens) (UniProt O00292); experiment: LEFTY2 binders on small-molecule microarrays, primary screen, biochemical, small-molecule microarray, 635 nm fluorescence scan (AID 1110); settings: LEFTY2 binding, higher = more signal
[14] = biological target: Calmodulin-1 (Homo sapiens) (UniProt P0DP23); experiment: CALM1 binders on microarrays, EGTA buffer, profiling panel, biochemical, small-molecule microarray, Cy5-labelled CALM1 (AID 1111); settings: Cy5-CALM1 binding fluorescence, higher = more signal;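 further: labelled calmodulin applied in Tris saline Tween buffer holding calcium plus EGTA and DTT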
[15] = biological target: Calmodulin-1 (Homo sapiens) (UniProt P0DP23); experiment: calcium-bound CALM1 binders on microarrays, profiling panel, artefact control for SMM control-protein annotation, biochemical, small-molecule microarray, Cy5-labelled CALM1, plus calcium (AID 1112); settings: Cy5-CALM1 binding fluorescence, higher = more signal;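 further: score merges spot fluorescence with signal to noise from triplicate slides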
[16] = small-molecule microarray binders of probe aWnt5a, primary screen, biochemical, biotinylated probe, 635/667 nm fluorescence (AID 1113); settings: higher = more signal;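 further: score merges 667 nm fluorescence intensity with signal-to-noise per printed feature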
[17] = small-molecule microarray binders of probe aShh, primary screen, biochemical, biotinylated probe, 635/667 nm fluorescence (AID 1114); settings: higher = more signal;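 further: probe is biotin-labelled aShh protein from a stem cell growth factor screen; measures binding of labelled protein to compounds printed on the slide; score merges feature fluorescence at 667 nm with signal-to-noise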
[18] = small-molecule microarray binders of probe aNog, primary screen, biochemical, biotinylated probe, 635/667 nm fluorescence (AID 1115); settings: higher = more signal;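 further: probe is biotinylated aNog protein used at 0.15 µg/mL for 1 h at 4 C; z-score combines 667 nm fluorescence of each spot with its signal to noise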
[19] = biological target: Torsin-1A-interacting protein 1 (Homo sapiens) (UniProt Q5JTV8); experiment: LAP1 binders from COS7 cell lysate, primary screen, small-molecule microarray, 635/667 nm fluorescence (AID 1116); settings: COS7-hLAP1 lysate binding, 635 nm fluorescence, higher = more signal
[20] = biological target: Alpha-bungarotoxin (Bungarus multicinctus) (UniProt P60615); experiment: alpha-bungarotoxin binders on microarray, profiling panel, artefact control for SMM control protein annotation, biochemical, small-molecule microarray, Alexa647 label, 635/667 nm fluorescence (AID 1117); settings: alpha-BTX-A647 binding fluorescence, higher = more signal
Sequence of Alpha-bungarotoxin (Bungarus multicinctus) (P60615 whole entry, looked up): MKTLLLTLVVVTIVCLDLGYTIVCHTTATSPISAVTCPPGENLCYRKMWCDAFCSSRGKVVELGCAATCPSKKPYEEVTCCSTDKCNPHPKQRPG

Sequence of Epidermal growth factor receptor (Homo sapiens) (P00533 whole entry, looked up): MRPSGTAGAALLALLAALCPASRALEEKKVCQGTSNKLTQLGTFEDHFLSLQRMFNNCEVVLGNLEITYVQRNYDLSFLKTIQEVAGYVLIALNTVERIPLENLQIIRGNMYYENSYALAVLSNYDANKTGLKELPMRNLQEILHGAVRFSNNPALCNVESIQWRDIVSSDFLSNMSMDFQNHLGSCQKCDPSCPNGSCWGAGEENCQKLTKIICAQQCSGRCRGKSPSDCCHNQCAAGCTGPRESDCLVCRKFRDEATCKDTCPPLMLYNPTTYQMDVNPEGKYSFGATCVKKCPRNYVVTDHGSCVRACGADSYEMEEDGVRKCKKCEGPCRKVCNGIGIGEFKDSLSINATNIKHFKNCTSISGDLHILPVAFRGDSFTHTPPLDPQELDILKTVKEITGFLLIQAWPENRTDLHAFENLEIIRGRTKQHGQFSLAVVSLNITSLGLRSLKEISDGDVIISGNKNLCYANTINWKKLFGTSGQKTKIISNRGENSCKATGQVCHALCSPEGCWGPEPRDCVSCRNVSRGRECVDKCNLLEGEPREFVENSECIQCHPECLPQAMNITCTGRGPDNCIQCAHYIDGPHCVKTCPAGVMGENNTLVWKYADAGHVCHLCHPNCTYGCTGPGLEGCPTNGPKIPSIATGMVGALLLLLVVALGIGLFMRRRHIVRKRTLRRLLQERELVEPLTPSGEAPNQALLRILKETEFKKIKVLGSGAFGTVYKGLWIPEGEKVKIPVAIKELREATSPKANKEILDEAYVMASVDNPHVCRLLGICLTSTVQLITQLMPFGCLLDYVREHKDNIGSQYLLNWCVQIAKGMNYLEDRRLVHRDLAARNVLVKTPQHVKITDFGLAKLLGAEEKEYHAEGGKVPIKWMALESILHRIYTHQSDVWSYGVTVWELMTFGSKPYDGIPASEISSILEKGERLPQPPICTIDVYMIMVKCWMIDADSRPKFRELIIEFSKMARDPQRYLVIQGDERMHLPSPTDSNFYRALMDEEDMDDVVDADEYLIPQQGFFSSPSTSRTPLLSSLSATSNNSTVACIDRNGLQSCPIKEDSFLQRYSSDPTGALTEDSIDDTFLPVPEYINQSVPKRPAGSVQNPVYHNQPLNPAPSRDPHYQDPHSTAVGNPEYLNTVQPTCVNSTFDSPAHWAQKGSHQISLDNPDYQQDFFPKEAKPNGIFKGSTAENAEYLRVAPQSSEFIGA
Sequence of Dickkopf-related protein 1 (Homo sapiens) (O94907 whole entry, looked up): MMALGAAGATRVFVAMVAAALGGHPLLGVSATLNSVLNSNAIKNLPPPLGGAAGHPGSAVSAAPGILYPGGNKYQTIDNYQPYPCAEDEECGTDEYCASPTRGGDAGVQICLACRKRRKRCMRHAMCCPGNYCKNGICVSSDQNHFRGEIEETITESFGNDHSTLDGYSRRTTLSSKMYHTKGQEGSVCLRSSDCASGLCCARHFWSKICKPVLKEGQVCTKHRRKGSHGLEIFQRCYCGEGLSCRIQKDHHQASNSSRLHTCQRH
Sequence of Left-right determination factor 2 (Homo sapiens) (O00292 whole entry, looked up): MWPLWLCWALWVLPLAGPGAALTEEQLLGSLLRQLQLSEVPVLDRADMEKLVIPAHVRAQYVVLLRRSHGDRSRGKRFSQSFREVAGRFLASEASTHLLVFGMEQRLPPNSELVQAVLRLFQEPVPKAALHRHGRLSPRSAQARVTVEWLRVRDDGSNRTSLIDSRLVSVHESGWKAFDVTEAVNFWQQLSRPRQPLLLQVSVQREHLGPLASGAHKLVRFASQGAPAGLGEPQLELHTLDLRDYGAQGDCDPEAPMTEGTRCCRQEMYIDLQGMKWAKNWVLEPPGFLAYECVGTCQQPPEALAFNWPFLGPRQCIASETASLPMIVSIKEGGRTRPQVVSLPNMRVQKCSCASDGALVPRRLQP
Sequence of Fibroblast growth factor 10 (Homo sapiens) (O15520 whole entry, looked up): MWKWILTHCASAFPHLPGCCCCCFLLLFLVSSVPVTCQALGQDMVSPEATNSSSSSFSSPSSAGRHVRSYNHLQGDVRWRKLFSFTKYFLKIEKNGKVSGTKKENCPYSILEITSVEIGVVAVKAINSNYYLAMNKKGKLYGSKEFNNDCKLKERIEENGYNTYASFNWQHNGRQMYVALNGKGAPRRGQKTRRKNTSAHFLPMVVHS
Sequence of Follistatin-related protein 3 (Homo sapiens) (O95633 whole entry, looked up): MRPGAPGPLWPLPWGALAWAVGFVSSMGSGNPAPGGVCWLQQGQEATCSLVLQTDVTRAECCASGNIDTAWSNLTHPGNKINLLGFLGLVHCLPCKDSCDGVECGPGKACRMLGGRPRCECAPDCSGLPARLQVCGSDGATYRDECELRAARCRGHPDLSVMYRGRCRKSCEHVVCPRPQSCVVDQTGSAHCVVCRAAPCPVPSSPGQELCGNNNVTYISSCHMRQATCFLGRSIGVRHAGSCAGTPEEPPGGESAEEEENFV
Sequence of Torsin-1A-interacting protein 1 (Homo sapiens) (Q5JTV8 whole entry, looked up): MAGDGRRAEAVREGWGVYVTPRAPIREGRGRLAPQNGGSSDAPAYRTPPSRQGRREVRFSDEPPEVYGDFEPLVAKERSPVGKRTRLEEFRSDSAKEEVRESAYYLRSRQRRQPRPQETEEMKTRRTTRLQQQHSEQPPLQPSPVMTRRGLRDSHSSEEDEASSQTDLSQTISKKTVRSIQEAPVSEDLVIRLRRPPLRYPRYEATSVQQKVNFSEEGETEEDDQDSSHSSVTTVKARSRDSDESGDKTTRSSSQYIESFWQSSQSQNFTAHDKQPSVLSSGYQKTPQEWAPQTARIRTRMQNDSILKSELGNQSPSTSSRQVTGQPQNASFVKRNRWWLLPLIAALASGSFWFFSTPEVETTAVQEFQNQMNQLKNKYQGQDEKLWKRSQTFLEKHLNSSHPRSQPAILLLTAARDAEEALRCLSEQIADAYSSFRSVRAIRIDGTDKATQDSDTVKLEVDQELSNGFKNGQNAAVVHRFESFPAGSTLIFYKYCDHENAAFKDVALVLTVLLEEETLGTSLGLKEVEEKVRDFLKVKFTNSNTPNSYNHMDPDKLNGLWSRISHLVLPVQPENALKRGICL

Row | SMILES | composite z-score [1] | composite z-score [2] | composite z-score [3] | z-score [4] | composite z-score [5] | composite z-score [6] | composite z-score [7] | composite z-score [8] | composite z-score [9] | composite z-score [10] | composite z-score [11] | z-score [12] | composite z-score [13] | composite z-score [14] | composite z-score [15] | composite z-score [16] | composite z-score [17] | composite z-score [18] | composite z-score [19] | composite z-score [20]
1 | C=Cc1ccc([C@H]2N[C@H](C(=O)O)CC[C@@H]2C)cc1 | -0.642 | 0.178 | 0.02 | 0.0747 (inactive) | 0.741 | -0.88 | 0.14 | 0.505 | 0.723 | 0.363 | -1.08 | -1.09 | 0.712 | -0.478 | 0.222 | -0.105 | -0.0553 | -0.147 | -0.0037 | -0.112
2 | O=c1n(-c2ccccc2)c(=O)n2n1CC[C@@H]1C(=NOCc3ccccc3)[C@H]3O[C@H]3[C@@H](O)[C@@H]12 | -0.494 | -0.31 | -0.393 | 0.491 (inactive) | 0.334 | -0.864 | -0.0683 | -0.136 | 0.0228 | 0.168 | 0.0398 | -2.05 | 0.582 | -0.608 | -0.879 | -0.164 | -0.0035 | -0.113 | 0.0741 | 1.55
3 | CO[C@H]1COC(=O)[C@@H](C)COC(=O)[C@@H](OCc2ccccc2)C=C[C@@H]1C | 0.212 | -0.439 | -0.514 | 0.232 (inactive) | -0.162 | -0.227 | -0.0072 | -0.13 | 0.348 | 0.18 | -0.193 | -1.38 | 0.281 | 0.0243 | -0.642 | -0.0346 | -0.276 | -0.37 | -0.0153 | -0.807
4 | CC(CCN1CCCCc2nc(C)c(C)cc21)=NO[C@@H](C)c1cn([C@H](CO)Cc2ccccc2)nn1 | 0.683 | -0.217 | -0.46 | 0.16 (inactive) | 0.0253 | 0.54 | 0.593 | 0.902 | 1.17 | 0.788 | 0.271 | -0.507 | 0.813 | 0.404 | -0.0345 | -0.152 | -0.117 | -0.397 | 0.691 | 0.414
5 | CO[C@H]1COC(=O)[C@H](C)NC(=O)CC=C[C@@H](C)[C@H](OC)COC(=O)[C@@H](OCc2ccccc2)C=C[C@@H]1C | 0.68 | -0.747 | -1.33 | -0.00187 (inactive) | 0.0389 | 0.362 | 0.475 | 0.492 | 0.834 | 1.34 | -0.112 | -0.339 | 0.591 | -0.306 | -1.32 | -0.233 | -0.279 | 0.0021 | 0.129 | -0.233
6 | Cc1cc2c(c(=O)o1)[C@@H](O)[C@H]1O[C@H]1C2=O | 0.338 | -0.145 | -0.699 | -0.533 (inactive) | 0.436 | 0.231 | 0.287 | 0.522 | 0.585 | 0.0545 | -0.0158 | 0.73 | 0.384 | -0.374 | -0.876 | -0.154 | -0.243 | -0.265 | 0.27 | 0.56
7 | CC(CCN1CCCc2nc(C)c(C)cc21)=NO[C@@H](C)c1cc(-c2c(C)cc(C)cc2C)no1 | 0.739 | 0.0311 | -0.648 | -0.408 (inactive) | 0.322 | 0.525 | -0.0398 | 0.293 | 0.41 | 0.881 | 0.788 | -0.414 | 0.231 | 0.446 | -0.17 | -0.101 | 0.0952 | 0.173 | 0.601 | 0.494
8 | COC(=O)CC=C[C@@H](C)[C@@H](C=NO[C@@H]1O[C@H](COC(C)=O)[C@@H](OC(C)=O)[C@H](OC(C)=O)[C@H]1OC(C)=O)OC | -0.225 | -0.194 | -0.463 | 0.869 (inactive) | -0.481 | -0.757 | 0.383 | -0.4 | -2.27 | -2.01 | -0.428 | -1.57 | 0.499 | -0.937 | -1.48 | -0.175 | -0.309 | -0.249 | -0.461 | -0.463
9 | CCOC(=O)[C@H](Cc1ccccc1)NC(=O)CCC1CC(OC(=O)NCc2cccc3ccccc23)CC2(CCCC(COC(=O)NCc3cccc(C(F)(F)F)c3)O2)O1 (stereo not given in full) | 0.532 | -0.181 | -0.172 | -0.247 (inactive) | 0.152 | -0.189 | -0.185 | -0.278 | 0.025 | -0.151 | 0.72 | -0.771 | -0.131 | 0.716 | 0.143 | -0.0816 | -0.345 | -0.213 | 0.465 | 0.362
10 | C[C@@H](c1ccccc1)N1C(=O)[C@H]2[C@H]3[C@H](O)[C@H](O)CC(=NO[C@@H]4O[C@H](CO)[C@@H](O)[C@H](O)[C@H]4O)[C@@H]3CC[C@H]2C1=O | 0.256 | -0.193 | -0.62 | 0.119 (inactive) | 0.305 | 0.495 | 0.586 | 0.579 | 0.393 | 0.0868 | 0.292 | -0.278 | 0.576 | -0.238 | -0.686 | -0.0403 | -0.19 | 0.0924 | 0.526 | 0.199
11 | COc1ccc(O[C@@H]2[C@H](O)CO[C@H]2C=Cc2ccccc2)cc1 | 0.1 | -0.274 | -0.379 | -0.878 (inactive) | 0.0279 | -0.0395 | -0.033 | -0.267 | -0.275 | 0.799 | -0.206 | 0.388 | -0.547 | -0.248 | -0.246 | -0.0685 | -0.283 | 0.0308 | -0.395 | -0.527
